Assay results as given in PubChem BioAssay AID463205 (Broad Institute, 2010).
Out of some 2,400 compounds screened, about 20 (0.8%) were called active. This is one part of a sample in which actives are shown more often than they occur.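 The calls were made as follows: active = AC50 no more than ten times the highest tested concentration, or full inhibition at every dose giving a flat fit (cut at about 30 µM in these data); inconclusive = flat fit with activity between 30% and 70%, or poor-quality invalid fit; inactive = AC50 more than ten times the top tested dose.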

Assay: luciferase-based ADP detection interference – biochemical, luminescence, cell-free, homogeneous, artefact control for GSK-3a inhibitor project, dose response (AID 463205);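 also: kinase-free counter-screen against the ADP-Glo detection reagents only; potency is for inhibitors that reduce the luminescence signal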
Settings: Cell-free ADP-Glo detection reagents, 5 uM ADP

AC50, inactive:
O=C1c2cnc3nc(SCc4ccccc4)nn3c2CC2c3ccccc3CCN12 (stereo unspecified) > 30 µM, COc1ccccc1CC(=O)N1CCOCC1 > 30 µM, CCCC1=C(C(=O)OCC)C(c2ccc(N(C)C)cc2)n2ncnc2N1 (stereo unspecified) > 30 µM, COc1ccc(NC(=O)Nc2ccc(F)cc2F)c(C)c1 > 30 µM, NS(=O)(=O)c1ccc(Nc2nc(-c3ccccc3)cs2)cc1 > 30 µM, COc1ccc(/C=C/c2nc(N)nc(-c3ccccc3O)n2)cc1 > 30 µM, CC(=O)c1sc(NC(=O)CN2C(=O)C3CCCCC3C2=O)nc1-c1ccccc1 (stereo unspecified) > 30 µM, O=C(Nc1cccc(-c2cnc3ccccc3n2)c1)c1ccncc1 > 30 µM, O=S(=O)(c1cccc(NC(=S)NCc2ccco2)c1)N1CCOCC1 > 30 µM, COc1ccc(CNc2ccc3cn[nH]c3c2)c(OC)c1OC > 30 µM, CC(C)N=C(NC#N)SCc1ccc(F)cc1 > 30 µM, CCNc1nc(NCC)nc(C(=O)OCCO)n1 > 30 µM, CC(C)OCCCNc1nc2c([nH]1)c(=O)n(C)c(=O)n2C > 30 µM, CNC(=O)c1ccc(NC(=O)C2CCN(c3ncnc4sc(C)c(C)c34)CC2)cc1 > 30 µM, N#Cc1c2c(c(NCc3ccco3)n3c1nc1ccccc13)CCC2 > 30 µM, NC(=O)c1ccsc1NC(=O)C1CC1 > 30 µM, CC(OC(=O)Cc1c[nH]c2ccccc12)C(=O)c1ccccc1 (stereo unspecified) > 30 µM, COc1ccc2cc(C(=O)NCc3ccco3)c(=O)oc2c1 > 30 µM, C=CCSc1ncnc2c1oc1nc3c(cc12)COC(C)(C)C3 > 30 µM, CCCNC(=O)NC(C(=O)OC)C12CC3CC(CC(C3)C1)C2 (stereo unspecified) > 30 µM, COc1ccccc1N1CCN(C(=O)c2cc(-c3ccccc3)on2)CC1 > 30 µM
